Assay results: PubChem BioAssay (NCI)
The panel holds about 83,000 compounds, 20% with a hit somewhere; the sample as a whole holds those more often.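 Negative percent growth values reflect cell death: -40 means 40% of the cells present at the start died, and -100 means all died.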 Calls of active or inactive are those of the source. Rule for the calls: active = growth percent below 10; inactive = the rest.

Test system: SK-MEL-5 melanoma
Assay: NCI-60 one-dose screen, 48 h (100 = growth as untreated, 0 = no growth, -100 = all killed)
Details: 10 µM

Structure (SMILES)	growth
COc1cccc(O)c1O	55.9% (inactive)
CC(=O)/C(Cc1ccccc1)=N/O	106% (inactive)
C=CCNC(=O)c1ccc(OC)cc1	103% (inactive)
C/C(=N/NC(N)=O)c1ccco1	105% (inactive)
COCCOC(=O)c1ccc(C(C)C)cc1	103% (inactive)
C[N+](C)=c1ccc2nc3c(cc(Nc4ccccc4)c4ccccc43)oc-2c1	46.3% (inactive)
Cc1cccc(CO)c1	99.7% (inactive)
Nc1nc(N)c(N=Nc2ccc(C(=O)O)cc2)c(N)n1	100% (inactive)
COCCOCCCl	92.1% (inactive)
Nc1ncnc2[nH]ncc12	15% (inactive)
O=[N+]([O-])c1ccc(-c2ncc(-c3ccc(Br)cc3)o2)cc1	89.4% (inactive)
CCOC(=O)CSc1c([N+](=O)[O-])ncn1C	96.2% (inactive)
CC(C)(O)C#CC#CC(C)(C)O	99% (inactive)
COc1cc(C2NC(=O)C(C#N)=C(Nc3cccc(C)c3)S2)ccc1O (stereo unspecified)	101% (inactive)
CCOC(=O)Nc1nn[nH]n1	103% (inactive)
O=C(NN=C1CCCCC1)C(=O)NN=C1CCCCC1	99.9% (inactive)
O=C(CCl)Nc1ccc2c(c1)C(=O)c1ccc(NC(=O)CCl)cc1C2=O	-88% (active)
CCCCOC(=O)c1ccc(C(C)C)cc1	106% (inactive)
O=C(NC1CCCCC1)OCc1c(COC(=O)NC2CCCCC2)c(-c2ccc(Cl)c(Cl)c2)n2c1CCC2	41.6% (inactive)

Structure (SMILES)	growth
N#CCCN(CCCN1CCOCC1)CN1C(=O)c2ccccc2C1=O	96.8% (inactive)
Cc1ccccc1N=C(c1ccccc1)C1C(=O)c2ccccc2C1=O	-0.209% (active)
O=c1[nH]cc(Cl)cc1O	86.6% (inactive)
CC(C)OC(C(=O)O)c1ccccc1 (stereo unspecified)	105% (inactive)
CCCOC(=O)C(O)c1ccccc1 (stereo unspecified)	104% (inactive)
COc1ccccc1NC(=O)c1cc2cc(Br)ccc2cc1O	-74.6% (active)
OCCN1CCOCC1	103% (inactive)
OCC1OC(OC2C(O)C(CO)OC2(CO)OC2OC(CO)C(O)C(O)C2O)C(O)C(O)C1O (stereo unspecified)	109% (inactive)
Cc1ccc(Cl)cc1NC(=O)N(C)CCO	101% (inactive)
CCOC(=O)C(O)C(O)C(=O)OCC (stereo unspecified)	97.5% (inactive)
O=c1cc(-c2ccccc2)nc2cc(-c3ccco3)[nH]n12	83.1% (inactive)
S=c1[nH]ccn1-c1ccccc1Cl	112% (inactive)
C[N+](C)(C)C(=O)c1ccccc1	105% (inactive)
CCc1ccc(/C(C#N)=C/C=C/c2ccccc2)cc1	9.25% (active)
O=C(O)c1ccnc(Br)c1	93.5% (inactive)
S=c1nn[nH]c2ccccc12	97.9% (inactive)
O=[N+]([O-])c1ccc(CO)cc1	101% (inactive)
O=C1C=C(O)C(=O)C=C1O	114% (inactive)
C#Cc1cccc(NC(=O)c2ccc(Cl)cc2Cl)c1	91.1% (inactive)

Test system: UACC-62 melanoma
Assay: as above
Details: 10 µM unless noted

Structure (SMILES)	growth
COc1cccc(O)c1O	45.5% (inactive)
CC(=O)/C(Cc1ccccc1)=N/O	98.1% (inactive)
C=CCNC(=O)c1ccc(OC)cc1	99.1% (inactive)
C/C(=N/NC(N)=O)c1ccco1	102% (inactive)
COCCOC(=O)c1ccc(C(C)C)cc1	99.4% (inactive)
C[N+](C)=c1ccc2nc3c(cc(Nc4ccccc4)c4ccccc43)oc-2c1	44.8% (inactive)
Cc1cccc(CO)c1	104% (inactive)
Nc1nc(N)c(N=Nc2ccc(C(=O)O)cc2)c(N)n1	94.4% (inactive)
COCCOCCCl	104% (inactive)
Nc1ncnc2[nH]ncc12	-15.9% (active)
O=[N+]([O-])c1ccc(-c2ncc(-c3ccc(Br)cc3)o2)cc1	93.3% (inactive)
CCOC(=O)CSc1c([N+](=O)[O-])ncn1C	97.8% (inactive)
CC(C)(O)C#CC#CC(C)(C)O	111% (inactive)
COc1cc(C2NC(=O)C(C#N)=C(Nc3cccc(C)c3)S2)ccc1O (stereo unspecified)	97.8% (inactive)
CCOC(=O)Nc1nn[nH]n1	99.3% (inactive)
O=C(NN=C1CCCCC1)C(=O)NN=C1CCCCC1	109% (inactive)
O=C(CCl)Nc1ccc2c(c1)C(=O)c1ccc(NC(=O)CCl)cc1C2=O	-73.1% (active)
CCCCOC(=O)c1ccc(C(C)C)cc1	103% (inactive)
O=C(NC1CCCCC1)OCc1c(COC(=O)NC2CCCCC2)c(-c2ccc(Cl)c(Cl)c2)n2c1CCC2	9.04% (active)

Structure (SMILES)	growth
N#CCCN(CCCN1CCOCC1)CN1C(=O)c2ccccc2C1=O	107% (inactive)
Cc1ccccc1N=C(c1ccccc1)C1C(=O)c2ccccc2C1=O	63.1% (inactive)
O=c1[nH]cc(Cl)cc1O	40.5% (inactive)
CC(C)OC(C(=O)O)c1ccccc1 (stereo unspecified)	97.1% (inactive)
CCCOC(=O)C(O)c1ccccc1 (stereo unspecified)	98.2% (inactive)
COc1ccccc1NC(=O)c1cc2cc(Br)ccc2cc1O	24.3% (inactive)
OCCN1CCOCC1	103% (inactive)
OCC1OC(OC2C(O)C(CO)OC2(CO)OC2OC(CO)C(O)C(O)C2O)C(O)C(O)C1O (stereo unspecified)	107% (inactive)
Cc1ccc(Cl)cc1NC(=O)N(C)CCO	109% (inactive)
CCOC(=O)C(O)C(O)C(=O)OCC (stereo unspecified)	102% (inactive)
O=c1cc(-c2ccccc2)nc2cc(-c3ccco3)[nH]n12	67.8% (inactive)
S=c1[nH]ccn1-c1ccccc1Cl	107% (inactive)
C[N+](C)(C)C(=O)c1ccccc1	94% (inactive)
CCc1ccc(/C(C#N)=C/C=C/c2ccccc2)cc1	29.6% (inactive)
O=C(O)c1ccnc(Br)c1	106% (inactive)
S=c1nn[nH]c2ccccc12	99.2% (inactive)
O=[N+]([O-])c1ccc(CO)cc1	99.1% (inactive)
O=C1C=C(O)C(=O)C=C1O	102% (inactive)
C#Cc1cccc(NC(=O)c2ccc(Cl)cc2Cl)c1	87.9% (inactive)
